Data as given in PubChem BioAssay.
The source made the active and inactive calls. Unless noted, how the calls were made is not given here.

Assays:
[1] = anti-His antibody binders, primary screen, artefact control for SMM control protein annotation, biochemical, small-molecule microarray, 635 nm fluorescence (AID 1128); conditions: anti-His Alexa647 antibody binding, higher = more signal;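 further: score merges feature fluorescence with signal-to-noise for each printed compound spot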
[2] = system: Human papillomavirus type 1a E7 protein (residues 1-88); assay: HPV1a E7 small-molecule binders, primary screen, biochemical, small-molecule microarray, residues 1-88, 635 nm (AID 1129); conditions: small-molecule microarray binding, fluorescence 635 nm; higher = more signal
[3] = biological target: Focal adhesion kinase 1 (Homo sapiens) (UniProt Q05397); assay: small-molecule microarray binders of FAK, primary screen, biochemical, 635/667 nm fluorescence, BSA, DTT (AID 1130); conditions: PTK2 binding, 635 nm fluorescence, higher = more signal;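 further: composite of spot emission at 667 nm and signal to noise over triplicate slides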
[4] = system: Fibrinogen (Alexa647-labelled); assay: fibrinogen binders on compound microarrays, profiling panel, artefact control for SMM control-protein annotation, biochemical, small-molecule microarray, 635/667 nm fluorescence (AID 1131); conditions: fibrinogen-A647 binding fluorescence, higher = more signal;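 further: z-score merges 667 nm fluorescence with per-spot signal-to-noise over triplicate slides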
[5] = biological target: Follistatin (Homo sapiens) (UniProt P19883); assay: follistatin binders on small-molecule microarrays, primary screen, biochemical, small-molecule microarray, 635/667 nm fluorescence (AID 1132); conditions: FST binding, 635 nm fluorescence, higher = more signal
[6] = biological target: Fibroblast growth factor 2 (Homo sapiens) (UniProt P09038); assay: FGF2 binders on small-molecule microarrays, primary screen, biochemical, small-molecule microarray, 635/667 nm fluorescence (AID 1133); conditions: small-molecule microarray binding, FGF2, fluorescence 635/667; higher = more signal
[7] = mitochondrial membrane potential change in A549 cells, profiling panel, cell-based, JC-1 fluorescence, basal, 24 h, 100 nL (AID 1138); conditions: higher = more signal;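 further: A549 lung adenocarcinoma cells under basal conditions with no added stimulus; test concentration not given here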
Lefty1 = Lefty1 binders on small-molecule microarrays, primary screen, biochemical, small-molecule microarray, 635/667 nm fluorescence (AID 1139); conditions: small-molecule microarray binding, fluorescence 635/667; higher = more signal
[8] = system: wheat germ agglutinin (Triticum aestivum), Alexa647-labelled; assay: wheat germ agglutinin binders on compound microarrays, profiling panel, artefact control for SMM control-protein annotation, biochemical, small-molecule microarray, 635/667 nm fluorescence (AID 1140); conditions: WGA-A647 binding, 635 nm fluorescence, higher = more signal;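 further: score merges 667 nm feature emission with signal to noise over triplicate slides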
[9] = biological target: Luciferin 4-monooxygenase (Photinus pyralis) (UniProt P08659); assay: firefly luciferase enzyme inhibitors, primary screen, biochemical, luminescence, purified enzyme, 2006 set (AID 1141); conditions: SteadyGlo luminescence, 30 min, higher = more signal, called active from +8 up or from −8 down;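 further: cell-free assay with purified firefly luciferase at 100 ng per well in PBS; test concentration not given here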
[10] = system: Wnt5a (protein binding on small-molecule microarray); assay: Wnt5a binders on small-molecule microarray, primary screen, biophysical, 635/667 nm fluorescence (AID 1142); conditions: 635 nm fluorescence, higher = more signal;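 further: fluorescence read at 667 nm with signal to noise per printed feature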
[11] = cell viability in Huh7 cells, primary screen, cytotoxicity control for HCV replication inhibitor project, CellTiter-Glo luminescence, basal, 48 h (AID 1143); conditions: Huh7 HCV replicon, higher = more signal, called active from +8 up or from −8 down;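 further: Huh7 hepatoma cells carrying a hepatitis C replication reporter with no stimulus; test concentration not given here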
[12] = P. aeruginosa biofilm formation inhibitors, primary screen, PAO1 strain, BacTiter-Glo luminescence, LB-PBS (AID 1144); conditions: 12 h, higher = more signal
[13] = CREB reporter modulators without forskolin, primary screen, cell-based, PC12, CRE-LacZ reporter, unstimulated (AID 1145); conditions: no forskolin, luminescence, 4.5 h, higher = more signal, called active from +8 up or from −8 down
[14] = CREB reporter modulators under forskolin, primary screen, cell-based, PC12, CRE-LacZ reporter, forskolin-stimulated (AID 1146); conditions: luminescence, 4.5 h, higher = more signal, called active from +8 up or from −8 down;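 further: PC12 cells with 6xCRE LacZ reporter stimulated by forskolin 10 µM; beta-galactosidase reporter signal reflecting CREB driven transcription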
[15] = biological target: Streptavidin (Streptomyces avidinii) (UniProt P22629); assay: streptavidin binders on small-molecule microarray, primary screen, artefact control for SMM compound annotation, biophysical, 635/667 nm fluorescence (AID 1147); conditions: streptavidin binding, higher = more signal;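 further: signal reflects streptavidin binding to arrayed compounds as a control protein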
[16] = small-molecule binders of probe aInhba, primary screen, biochemical, small-molecule microarray, 635/667 nm fluorescence (AID 1148); conditions: higher = more signal;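 further: score merges 667nm spot fluorescence with signal-to-noise for antibody binding to printed compounds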
Torsin-1A (Homo sapiens) [17] = biological target: Torsin-1A (Homo sapiens) (UniProt O14656); assay: torsin A binders from cell lysate, primary screen, small-molecule microarray, wild-type, 635/667 nm (AID 1149); conditions: COS7 hTOR1A-WT lysate, 635 nm fluorescence, higher = more signal
Torsin-1A (Homo sapiens) [18] = biological target: Torsin-1A (Homo sapiens) (UniProt O14656); assay: small-molecule binders of mutant TOR1A in lysate, primary screen, cell lysate, small-molecule microarray, COS7 lysate, 635/667 nm fluorescence (AID 1150); conditions: COS7 hTOR1A mutant lysate, 635 nm fluorescence, higher = more signal;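 further: score pools 667 nm emission and signal to noise measuring lysate protein binding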
[19] = system: Sonic hedgehog protein (Shh); assay: small-molecule binders of Shh protein, primary screen, biochemical, small-molecule microarray, 635/667 nm fluorescence (AID 1151); conditions: small-molecule microarray binding, 635 nm fluorescence; higher = more signal;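 further: Shh protein binding to compounds spotted on small-molecule microarray slides; score combines spot fluorescence intensity with signal-to-noise across triplicate slides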

Sequence of Torsin-1A (Homo sapiens) (O14656 whole entry, looked up): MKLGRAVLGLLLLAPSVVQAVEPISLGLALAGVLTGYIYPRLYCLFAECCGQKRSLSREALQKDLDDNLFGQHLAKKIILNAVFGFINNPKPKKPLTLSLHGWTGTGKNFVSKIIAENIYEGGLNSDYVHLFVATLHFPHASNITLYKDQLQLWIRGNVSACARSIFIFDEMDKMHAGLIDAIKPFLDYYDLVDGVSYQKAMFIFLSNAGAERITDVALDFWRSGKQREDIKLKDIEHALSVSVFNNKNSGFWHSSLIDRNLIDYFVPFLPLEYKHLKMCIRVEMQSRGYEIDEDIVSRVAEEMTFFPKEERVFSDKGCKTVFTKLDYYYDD
Sequence of Follistatin (Homo sapiens) (P19883 whole entry, looked up): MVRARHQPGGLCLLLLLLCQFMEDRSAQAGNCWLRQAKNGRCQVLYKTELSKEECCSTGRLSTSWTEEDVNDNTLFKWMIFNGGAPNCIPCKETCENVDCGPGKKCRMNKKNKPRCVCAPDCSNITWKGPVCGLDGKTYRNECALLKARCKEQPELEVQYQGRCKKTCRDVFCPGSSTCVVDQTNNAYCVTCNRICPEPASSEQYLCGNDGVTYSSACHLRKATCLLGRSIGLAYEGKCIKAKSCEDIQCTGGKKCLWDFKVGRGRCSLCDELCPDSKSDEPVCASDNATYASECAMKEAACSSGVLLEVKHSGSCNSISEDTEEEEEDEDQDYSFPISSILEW
Sequence of Luciferin 4-monooxygenase (Photinus pyralis) (P08659 whole entry, looked up): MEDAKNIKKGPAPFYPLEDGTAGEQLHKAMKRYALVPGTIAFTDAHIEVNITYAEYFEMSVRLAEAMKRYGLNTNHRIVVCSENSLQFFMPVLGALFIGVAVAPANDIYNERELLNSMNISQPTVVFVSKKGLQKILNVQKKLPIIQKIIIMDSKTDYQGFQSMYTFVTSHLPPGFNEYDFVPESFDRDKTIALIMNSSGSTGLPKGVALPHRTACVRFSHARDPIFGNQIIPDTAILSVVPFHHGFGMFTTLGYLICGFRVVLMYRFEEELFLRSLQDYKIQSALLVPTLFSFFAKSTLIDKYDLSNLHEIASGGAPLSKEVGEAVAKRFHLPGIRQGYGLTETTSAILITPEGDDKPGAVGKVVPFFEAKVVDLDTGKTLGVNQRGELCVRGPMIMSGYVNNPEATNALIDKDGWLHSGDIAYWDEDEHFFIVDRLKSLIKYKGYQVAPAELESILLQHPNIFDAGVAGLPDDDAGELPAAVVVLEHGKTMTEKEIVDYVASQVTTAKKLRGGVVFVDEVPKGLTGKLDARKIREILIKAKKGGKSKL
Sequence of Streptavidin (Streptomyces avidinii) (P22629 whole entry, looked up): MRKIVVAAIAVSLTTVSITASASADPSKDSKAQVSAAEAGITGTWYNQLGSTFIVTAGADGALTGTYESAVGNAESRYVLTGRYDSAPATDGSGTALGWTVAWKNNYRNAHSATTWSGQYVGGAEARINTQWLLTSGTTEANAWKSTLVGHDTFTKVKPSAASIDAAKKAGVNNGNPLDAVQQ
Sequence of Focal adhesion kinase 1 (Homo sapiens) (Q05397 whole entry, looked up): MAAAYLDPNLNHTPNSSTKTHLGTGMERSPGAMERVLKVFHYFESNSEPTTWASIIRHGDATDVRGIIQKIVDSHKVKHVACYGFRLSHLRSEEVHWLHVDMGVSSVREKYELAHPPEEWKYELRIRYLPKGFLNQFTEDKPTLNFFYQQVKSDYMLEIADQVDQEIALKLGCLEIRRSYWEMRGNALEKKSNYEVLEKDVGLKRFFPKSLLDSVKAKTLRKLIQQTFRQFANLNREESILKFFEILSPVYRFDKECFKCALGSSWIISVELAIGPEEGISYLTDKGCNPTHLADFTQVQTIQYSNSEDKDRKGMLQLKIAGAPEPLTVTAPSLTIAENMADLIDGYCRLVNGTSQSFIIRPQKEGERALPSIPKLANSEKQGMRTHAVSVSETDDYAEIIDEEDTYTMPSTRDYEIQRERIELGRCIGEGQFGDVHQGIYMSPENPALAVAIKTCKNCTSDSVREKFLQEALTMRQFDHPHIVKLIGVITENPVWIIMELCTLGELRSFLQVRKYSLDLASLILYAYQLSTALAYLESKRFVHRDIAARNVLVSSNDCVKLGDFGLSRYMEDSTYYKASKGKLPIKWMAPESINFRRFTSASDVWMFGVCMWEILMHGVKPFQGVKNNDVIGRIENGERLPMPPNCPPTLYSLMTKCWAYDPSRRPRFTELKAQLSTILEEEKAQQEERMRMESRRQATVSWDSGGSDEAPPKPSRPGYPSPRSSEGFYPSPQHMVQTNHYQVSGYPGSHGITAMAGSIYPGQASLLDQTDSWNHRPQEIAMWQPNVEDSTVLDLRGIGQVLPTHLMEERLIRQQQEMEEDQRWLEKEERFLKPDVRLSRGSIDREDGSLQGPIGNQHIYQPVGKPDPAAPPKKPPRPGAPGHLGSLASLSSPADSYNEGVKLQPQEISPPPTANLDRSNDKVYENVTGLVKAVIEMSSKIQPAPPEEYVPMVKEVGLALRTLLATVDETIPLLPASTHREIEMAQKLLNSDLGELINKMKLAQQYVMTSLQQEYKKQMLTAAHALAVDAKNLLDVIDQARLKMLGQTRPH
Sequence of Fibroblast growth factor 2 (Homo sapiens) (P09038 whole entry, looked up): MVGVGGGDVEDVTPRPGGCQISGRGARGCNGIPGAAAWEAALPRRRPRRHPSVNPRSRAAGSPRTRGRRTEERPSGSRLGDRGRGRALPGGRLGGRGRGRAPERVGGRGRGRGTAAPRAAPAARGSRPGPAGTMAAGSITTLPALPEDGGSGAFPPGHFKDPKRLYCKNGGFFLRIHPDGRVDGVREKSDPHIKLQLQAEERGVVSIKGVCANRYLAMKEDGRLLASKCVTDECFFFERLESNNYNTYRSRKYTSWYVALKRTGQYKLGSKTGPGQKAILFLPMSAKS

| SMILES | composite z-score [1] | composite z-score [2] | composite z-score [3] | composite z-score [4] | composite z-score [5] | composite z-score [6] | z-score [7] | composite z-score (Lefty1) | composite z-score [8] | z-score [9] | composite z-score [10] | z-score [11] | z-score [12] | z-score [13] | z-score [14] | composite z-score [15] | composite z-score [16] | composite z-score (Torsin-1A (Homo sapiens) [17]) | composite z-score (Torsin-1A (Homo sapiens) [18]) | composite z-score [19] |
| --- | --- | --- | --- | --- | --- | --- | --- | --- | --- | --- | --- | --- | --- | --- | --- | --- | --- | --- | --- | --- |
| COC(=O)[C@@]1(Cc2ccccc2)[C@H]2c3cc(C(=O)N(C)C)n(Cc4c(CO)[nH]cc(C)c4=O)c3C[C@H]2CN1C(=O)c1ccccc1 | 0.886 | 0.677 | 0.206 | 0.819 | -0.0699 | -0.615 | 0.238 | -0.016 | 1 | 0.379 (inactive) | 0.259 | 0.229 (inactive) | 0.268 (inactive) | -0.568 (inactive) | 0.977 (inactive) | 0.0174 | -0.0963 | 0.376 | 0.478 | -0.842 |
| O=C1OCCC=C[C@H]2OC34C=CCN(Cn5nnc6ccccc65)C(=O)[C@H]3N(CCCCCCO)C(=O)[C@@H]4C12 (stereo not given in full) | -0.832 | -0.48 | -0.235 | -0.907 | -1.29 | -1.24 | 0.324 | -1.28 | -1.07 | -0.718 (inactive) | -0.512 | 0.523 (inactive) | 0.863 (inactive) | 0.191 (inactive) | 0.0417 (inactive) | -1.12 | -0.561 | -0.103 | -0.0648 | -0.643 |
| O=C1O[C@H](c2ccccc2)[C@H](c2ccccc2)N2[C@H]1[C@@H](C(=O)Nc1nc3ccccc3s1)[C@]1(C(=O)Nc3ccc(C#CCCO)cc31)[C@H]2c1ccc(O)cc1 | 0.917 | 1.18 | 0.306 | 0.982 | 1.26 | 0.585 | -2.34 | 1.23 | 1.1 | 0.198 (inactive) | -0.11 | 0.358 (inactive) | -0.911 (inactive) | -0.141 (inactive) | -0.782 (inactive) | 1.09 | -0.176 | 0.232 | 0.7 | 1.36 |
